What all share (experiment): NCI-60 one-dose screen, 48 h (100 = growth as untreated, 0 = no growth, -100 = all killed)
Common to all, as to conditions: 10 µM unless noted

Experiment [1] relates to NCI-H23 lung.
For experiment [2], the system named is NCI-H226 lung.
Experiment [3] relates to NCI-H322M lung.
Experiment [4] deals with HOP-62 NSCLC.
Experiment [5] deals with NCI-H460 lung.
For experiment [6], the system named is HOP-92 NSCLC.
Experiment [7] deals with NCI-H522 lung.
In experiment [8] the test system is A549/ATCC NSCLC.
The subject of experiment [9] is 786-0 renal.
The subject of experiment [10] is COLO 205 colon.
Experiment [11] has as its system DU-145 prostate.
For experiment [12], the system named is K-562 leukemia.
In experiment [13] the test system is MALME-3M melanoma.
In experiment [14] the test system is MDA-MB-231 breast.
For experiment [15], the system named is RXF 393 renal.
Experiment [16] deals with SF-268 CNS.
Experiment [17] relates to SF-295 CNS.
For experiment [18], the system named is SF-539 CNS.
Experiment [19] relates to UACC-257 melanoma.
Experiment [20] has as its system M14 melanoma.

About 83,000 compounds went through this panel and 20% of them were active in at least one assay; those are over-represented in the sample as a whole.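 Testing used 96-well plates and a 48-hour single-concentration exposure. Example: -40 means 40% of the starting cells died.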 A number with no mark means an inactive call. Calls of active or inactive are those of the source. How the source made its calls: active means growth percent below 10; inactive means the rest.

For the compound `CCc1nnc(NC(=O)c2cc(-c3ccc(Cl)cc3Cl)oc2C)s1`, the growth in [1] is 85.7%; in experiment [2], 85.6%; in experiment [3] it was 85.4%; in experiment [4], 96%; in experiment [5], 53.9%; in experiment [6] it was 92%. Moreover, the growth in [7] is 79.4%; in experiment [8], 77.1%; in experiment [9], 95.9%; in experiment [10], 105%; in experiment [11], 93.5%; in experiment [12], 86%. Besides, the growth was 88.3% in [13]; 91.5% in experiment [14]; 109% in experiment [15]; 89.3% in experiment [16]; 94.2% in [17]; 92.4% in experiment [18]. In addition, the growth in experiment [19] was 103%; in experiment [20], 93.3%.
With `O=C(CCl)Nc1ccc(NC(=O)c2cc(Cl)ccc2O)c(Cl)c1`, the growth was 29% in experiment [1]; 59% in experiment [2]; 96% in experiment [3]; 101% in [4]; 67.1% in experiment [5]; 127% in experiment [6]. Further, the growth in experiment [7] is -22.6% (active); in experiment [8] it was 88.3%; in experiment [9], 88%; in [10] it was 95.2%; in experiment [11], 95.2%; in [12] it was 32.8%. Besides, the growth in [13] was 81.8%; in [14], 87.6%; in experiment [15], 87.4%; in experiment [16] it was 85%; in experiment [17] it was 83.6%; in experiment [18], 73.1%. For the same compound, the growth in [19] was 89.9%; in experiment [20], 76.6%.
`O=C(CCCCCCNC(=O)C(O)(O)C(F)(F)F)Nc1ccc(-c2ccccc2)cc1`: the growth was 9.87% (active) in experiment [1]; 39.4% in experiment [2]; 28.2% in experiment [3]; -4.5% (active) in [4]; 7.65% (active) in [5]; -13.6% (active) in experiment [6]. Moreover, the growth is -30.9% (active) in experiment [7]; 8.66% (active) in experiment [8]; 22.8% in experiment [9]; -61.9% (active) in experiment [10]; 12% in [11]; 9.55% (active) in [12]. Also, the growth was 3.09% (active) in experiment [13]; 25% in experiment [14]; -45% (active) in experiment [15]; -4.51% (active) in experiment [16]; -32.1% (active) in [17]; 19.7% in [18]. Moreover, the growth in experiment [19] was 14.8%; in [20], 20.7%.
On to `CCN(CC)c1ccc(/C=N/NC(=O)c2ccc(NS(C)(=O)=O)cc2)c(O)c1`, for which the growth is 23.3% in experiment [1]; 39.3% in experiment [2]; 25.2% in experiment [3]; 13.2% in experiment [4]; 3.18% (active) in experiment [5]; 38.9% in experiment [6]. In addition, the growth in experiment [7] is 12.5%; in experiment [8], 12.3%; in experiment [9], 1.77% (active); in experiment [10], 5.67% (active); in [11], 31.3%; in experiment [12], 14.2%. Besides, the growth was 4.46% (active) in experiment [13]; 38.4% in [14]; -9.12% (active) in experiment [15]; 22.7% in experiment [16]; 9.79% (active) in experiment [17]; 7.08% (active) in [18]. Further, the growth in [19] was -6.91% (active); in [20], 0.206% (active).
Take `CC(=O)Nc1nc(C)c(-c2csc(Nc3ccccc3)n2)s1`: the growth in experiment [1] was 35.2%; in [2], 19.4%; in [3], 27.6%; in [4], 42.8%; in experiment [5] it was 21.8%; in [6] it was 24.6%. Further, the growth is 9.26% (active) in experiment [7]; 44.3% in [8]; 25.7% in experiment [9]; 38% in experiment [10]; 30% in [11]; 24.8% in experiment [12]. The growth is 13% in experiment [13]; 33% in [14]; 6.02% (active) in [15]; 46.7% in [16]; 11.9% in [17]; 15.9% in [18]. The growth in experiment [19] is 50.7%; in experiment [20] it was 35.3%.
On to `CCCCN1C(=O)/C(=c2\sc3n(c2=O)C2C(NN=3)N(CC)C(=O)N2CC)c2cccc(C)c21` (stereo not given), for which the growth in [1] was 49.7%; in experiment [2] it was 36.6%; in [3], 52.7%; in [4] it was 46.8%; in experiment [5], 18.8%; in experiment [6], 71.1%. For the same compound, the growth in experiment [7] is 39.4%; in [8] it was 57.1%; in [9] it was 63.3%; in experiment [10], 24.6%; in experiment [11], 37.6%; in [12], 15%. Moreover, the growth in experiment [13] is 54.5%; in [14], 60%; in experiment [15], 11.9%; in experiment [16], 56.2%; in experiment [17], 29.1%; in experiment [18] it was -7.82% (active). Moreover, the values for the growth in experiment [19] and in experiment [20] were 89.4% and 27%, respectively.
On to `CN1CCN(Cc2ccc(NC(=O)c3cncc(C#Cc4cnc5ccc(O[C@@H]6CCOC6)nn45)c3)cc2C(F)(F)F)CC1`, for which the growth in [1] is -65.2% (active); in experiment [2], -60.7% (active); in experiment [3], -49.3% (active); in experiment [4], -79.1% (active); in experiment [5], -83.3% (active); in experiment [6] it was -39.6% (active). In addition, the growth in [7] is -72% (active); in experiment [8] it was -76.8% (active); in experiment [9] it was -87.9% (active); in experiment [10] it was -77.4% (active); in [11], -91.1% (active); in experiment [12] it was -12.6% (active). The growth in experiment [13] was -89.6% (active); in experiment [14], -73.2% (active); in [15], -79.1% (active); in experiment [16] it was -68.3% (active); in experiment [17], -88.5% (active); in experiment [18], -89% (active). For the same compound, the growth in experiment [19] was -74.6% (active); in experiment [20] it was -86.3% (active).
Regarding `CCOC(=O)c1cccc(NC2=C(Cl)C(=O)c3nc(C)ccc3C2=O)c1`, the growth in experiment [1] was 65.2%; in experiment [2], 89.5%; in experiment [3], 104%; in experiment [4], 112%; in [5], 100%; in [6], 108%. Further, the growth in experiment [7] was 88.4%; in [8], 101%; in [9], 103%; in experiment [10], 120%; in [11], 108%; in experiment [12], 15.6%. In addition, the growth in [13] was 96.3%; in experiment [14], 89.8%; in [15], 97.8%; in experiment [16], 96.2%; in experiment [17], 113%; in experiment [18], 104%. In addition, the growth in experiment [19] was 82%; in experiment [20], 96.4%.

The values are drawn from PubChem BioAssay (NCI).
